# tim23-1 inh: growth inhibitors of tim23-1 mutant yeast; S. cerevisiae tim23-1 growth, BacTiter-Glo luminescence, 24 h; inhibition, % at 20 µM; 330,000 compounds, 1.3% hits;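 active = growth inhibition of the mutant yeast at or above 50%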;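 also: temperature-sensitive mutant grown at 25 °C; plate controls were DMSO-treated mutant yeast for no effect and medium wells lacking yeast for full effect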
# V-ATPase pHluor: yeast V-ATPase proton transport regulation by pHLuorin; response, % at 10 µM; 350,000 compounds, 0.37% hits; S. cerevisiae, pHLuorin cytosolic pH fluorescence; in the data active = response mostly above about 7.3%, no sharp cut-off; inactive = mostly below about 5.4%; also: actives read high
# tim10-1 inh: tim10-1 yeast growth inhibition; 330,000 compounds, 2.2% hits; inhibition, % at 20 µM; S. cerevisiae tim10-1 ts strain growth, BacTiter-Glo, 24 h;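 active = inhibition of at least 40%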;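 also: mutant grown at 25 °C; 0% = DMSO wells with yeast and 100% = wells holding no yeast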
# TIM10 inh: growth inhibitors of TIM10 yeast strain | AID 463195 | S. cerevisiae TIM10 strain growth, BacTiter-Glo luminescence, 24 h | 330,000 compounds, 1.4% hits | inhibition, % at 10 µM;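 active = inhibition of 40% or more at the single tested concentration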;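 also: wild-type TIM10 isogenic control strain grown at permissive 25 °C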
# PfHsp90 set2: growth inhibition of yeast expressing Plasmodium Hsp90 | S. cerevisiae expressing PfHsp90, BacTiter-Glo ATP, 48 h; yeast lacking PDR1 and PDR3 efflux regulators | inhibition, % at 9.4 µM | 310,000 compounds, 0.32% hits | AID 504621;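 active = every replicate shows inhibition above about 80%, whatever the replicate mean, limit read from the data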;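 also: 0% = DMSO neutral controls and 100% = 20 µM radicicol positive controls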
# TIM10 conf: confirmation of TIM10 yeast growth inhibitors. shares compounds with TIM10 inh. S. cerevisiae tim10 strain growth, BacTiter-Glo luminescence, 24 h. inhibition, % at 10 µM. 4,600 compounds, 63% hits. AID 463215;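 active = inhibition of yeast growth at or above a set limit in either of two replicates at 10 µM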;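 also: this counterscreen used the strain with wild-type TIM10; 0% = yeast with DMSO and 100% = medium wells lacking yeast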
# Active calls of the source: *; x = not tested or not shown. Shown are actives, neighbours in structure and some others; about 3.7% of the full set was active somewhere.
SMILES,tim23-1 inh,V-ATPase pHluor,tim10-1 inh,TIM10 inh,PfHsp90 set2,TIM10 conf
COc1ccc(C(=O)NNC(=S)NC(=O)c2ccc(Cl)cc2)cc1,31.4,-2.1,18.1,42.1*,0.0,7.2
O=C(COn1nnc2ccc(Cl)cc21)Nc1ccc(F)cc1,29.0,-4.6,19.9,27.6,-0.6,x
Cc1c(C(=O)Nc2ccc(S(=O)(=O)N(C)C3CCN(C)CC3)cc2)oc2c(Cl)cccc12,11.2,-3.2,28.2,11.8,59.0,x
COc1cccc(-c2sc3ccccc3c2-c2ccc(OCCN(C)C)cc2)c1,-0.7,-0.8,-8.1,50.0*,37.6,52.2*
Cc1ccc(-n2nnnc2SCC(=O)c2cc(C)n(-c3cc(C)on3)c2C)cc1,-7.0,3.0,-8.3,43.0*,2.7,3.3
O=C(Nc1cnn(Cc2ccc(Cl)c(Cl)c2)c1)C12CC3CC(CC(C3)C1)C2,22.2,-1.0,36.3,55.7*,24.5,42.9*
COc1c(C)cc(S(=O)(=O)NCc2ccccn2)c(C)c1C,13.3,0.1,-8.1,-4.6,-22.2,x
CN1CCN(C(=O)CCCN2C(=O)/C(=C/c3cccc(Br)c3)SC2=S)CC1,45.6,6.5,26.1,37.5,2.6,x
COCCN(Cc1ccccc1)C(=S)Nc1ccc(Cl)cc1,37.7,-0.7,27.8,41.1*,1.2,40.5*
Cc1cc(OCc2cccc(S(=O)(=O)N3CCOCC3)c2)ccc1Cl,34.6,-3.4,18.7,49.5*,-2.0,26.2
CCc1ccc(N=CC23c4ccccc4C(c4ccccc42)C2C(=O)N(c4ccc(OC)cc4)C(=O)C23)cc1 (stereo not given),48.7,4.4,39.4,64.4*,-22.0,47.5*
CC(C)[C@H](NS(=O)(=O)c1cccc(Cl)c1)C(=O)OCC(=O)N1CCN(c2ccccc2)CC1,21.0,0.8,38.8,47.0*,10.1,-6.9
COc1ccc(-c2ccc(CN3C(C(C)C)C(=O)N(Cc4cn(CCC5OCCO5)nn4)CCS3(=O)=O)cc2)cc1 (stereo not given),x,1.1,x,x,x,x
Cc1ccc(Oc2ccc(-c3nc(N)nc(N)n3)cc2)cc1,23.1,2.1,27.1,44.5*,-14.0,-35.5
O=C(O)c1ccccc1-c1nc2cc(Cl)ccc2c(=O)n1O,-13.9,0.9,-18.9,0.2,13.6,x
Cc1ccccc1C(=O)O[C@H]1[C@H](Cc2ccccc2)NS(=O)(=O)[C@H]2CC3C=C[C@]12O3,5.9,-1.6,1.8,-11.7,-33.2,x
CCN(CC)c1ccc(/C=N/N(c2ccccc2)c2ccccc2)c(O)c1,7.1,-0.7,9.3,2.4,0.4,x
CN1CCN(C(=O)c2cc(Br)cn2C)CC1,14.5,0.6,-11.4,8.9,-34.9,x
Cc1ccc2[nH]c3c(c2c1)CN(C(=O)CN1CCN(C(=O)c2ccco2)CC1)CC3,12.6,x,-28.7,-10.6,x,x
O=C1N[C@H]2CC=C[C@H]2Nc2ccccc21,26.6,2.9,-4.6,-2.4,16.4,x
COc1ccc(CCN(C)C(=O)CN2C(=O)c3ccccc3S2(=O)=O)cc1OC,9.9,-2.3,19.8,0.2,-15.4,x
C/C(=N\NC(=O)c1ccc(C)cc1C)c1ccc2c(c1)Nc1ccccc1S2,12.3,-2.5,5.1,5.2,x,x
CC(C)[C@H](NC(=O)OCc1ccccc1)C(=O)OCC(=O)N1C(C)CCCC1C (stereo not given in full),x,0.2,x,x,-6.3,x
Cc1nc(C(=O)N2CCc3c([nH]c4ccccc34)C2c2cc(F)ccc2F)cs1 (stereo not given),8.6,3.2,2.1,-1.5,-0.9,x
Cc1ccc(NC(=S)NCCC(c2ccccc2)c2ccccc2)c(C)c1,19.9,-4.2,20.5,48.7*,-44.2,33.0*
SMILES,tim23-1 inh,V-ATPase pHluor,tim10-1 inh,TIM10 inh,PfHsp90 set2,TIM10 conf
CCN(CC)c1ccc(NC2CC(=O)N(CCc3ccc(OC)cc3)C2=O)cc1 (stereo not given),6.8,3.5,12.9,9.2,13.5,x
COc1ccc(Cn2c(-c3ccc(C)cc3)c[n+]3ccccc23)cc1,-2.8,0.8,37.5,41.6*,21.5,50.6*
Cc1sc2ncnc(SCC(=O)NC(=O)NCc3ccco3)c2c1C,-24.3,-2.2,-8.2,50.4*,-4.5,-0.2
CC(C)(C)C(=O)N1CCN(c2ccnc3cc(Cl)ccc23)CC1,12.1,0.1,-3.3,3.1,-14.4,x
COc1ccc(-c2nn(-c3ccccc3)cc2C(=O)NC2CC2)cc1,15.6,-0.1,9.6,-5.8,-11.4,x
CC(CNC(=O)c1ccccc1Cl)NC(=O)c1ccccc1Cl (stereo not given),4.3,3.0,-2.8,-6.2,x,x
Cc1ccn2c(Cc3ccccc3)c(-c3ccc(F)cc3)nc2c1,x,0.9,x,x,x,x
COc1ccc(-n2c(CNC(=O)COc3ccc(Cl)cc3Cl)n[nH]c2=S)cc1,2.1,0.0,-9.7,-1.4,-0.1,x
O=[N+]([O-])c1ccc(Sc2n[nH]c(-c3ccccc3)n2)nc1,23.8,-1.1,21.7,44.9*,-40.9,12.3
COc1ccc(C(=O)N2CC3(CC(c4cccc(NC(=O)CC(c5ccccc5)c5ccccc5)c4)=NO3)C[C@H]2C(N)=O)cc1 (stereo not given in full),21.5,1.1,23.7,96.1*,9.7,-5.0
O=C(O)C(c1ccccc1)N1C(=O)/C(=C/c2cccs2)SC1=S (stereo not given),16.2,0.8,-12.4,6.0,5.2,x
S=C(NCc1ccc(Cl)cc1)Nc1ccccc1,23.5,-0.3,31.5,41.6*,-4.0,29.8
CC(=O)Nc1ccc(C(=O)OCc2ccc(Br)cc2)cc1,46.2,-0.2,34.4,40.9*,-5.0,34.8*
Cc1ccc(-n2nc(C(=O)NN)c(C)c(C#N)c2=O)cc1Cl,9.8,-0.1,11.1,-9.7,1.1,x
CN(C)c1ccc(N=Nc2ccccc2C(=O)OCC(=O)N2CCCCCC2)cc1,29.2,-1.1,33.5,40.3*,7.0,-21.2
S=C(NCCc1ccccc1)N/N=C/c1ccc(Cl)cc1,42.0,2.4,12.4,40.6*,-7.4,33.4*
COc1ccc(S(=O)(=O)N2CCN(CCOc3ccccc3Cl)CC2)cc1OC,23.8,-0.6,14.7,96.8*,6.8,9.2
CSc1ccc(S(=O)(=O)Nc2ccc3c4c(cccc24)CC3)cc1,45.3,-2.7,29.6,41.9*,x,19.9
CC1=NN(c2ccccc2)C(=O)/C1=C\c1cn(-c2ccccc2)nc1C,37.6,2.5,36.1,16.4,13.0,x
O=C(Nc1ccccc1)c1cccc(NC(=O)c2ccco2)c1,46.4,1.3,10.6,34.5,3.2,x
Cc1ccc(C(O)P(=O)(OC2CCCCC2)OC2CCCCC2)cc1 (stereo not given),35.3,-2.8,38.4,40.4*,-26.1,38.8*
c1ccc(-c2nc(N3CCCCCC3)nc(-n3ccnc3)n2)cc1,17.0,2.2,16.1,48.4*,-23.0,27.6
Cc1cc(C)nc(Nc2nc3ccccc3o2)n1,-3.5,1.9,3.1,-7.2,-6.9,x
NC(=O)c1ccc(NC(=O)c2ccc(CN3CCOCC3)cc2)cc1,7.0,0.8,5.0,43.2*,-3.4,-2.6
Oc1c(/C=N/c2ccccn2)sc2ccccc12,36.6,0.2,29.5,69.4*,15.8,62.0*

# Screening data from PubChem.
